Inconclusive results are not listed. Activity calls are given as the source filed them.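 The calls were made as follows, unless noted: active = response below a set limit, under 55% cells CD8-positive and vesicle-bound, and CD8 cells' 90th-percentile brightness under 279; inactive = the rest.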
What was measured:
[1] = rapamycin-like changes in RPL19A-GFP expression – cell-based, S. cerevisiae, multiplex flow cytometry, primary screen (AID 1862; in the data active = percent of DMSO control GFP below about 86%;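 also: lower values mimic rapamycin by blocking the RPL19A rise seen in DMSO cells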); details: S. cerevisiae RPL19A-GFP strain, flow cytometry fluorescence, 3 h; at 10 µM; stronger effect = lower value
[2] = TOR pathway GLN3 branch reporter MEP2-GFP changes – S. cerevisiae, multiplex flow cytometry, primary screen (AID 1867;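 active = GFP response, as percent of the DMSO control, above the screen-wide mean plus 3 SD, about 139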;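 also: median GFP channel fluorescence of barcode-gated MEP2-GFP cells measured by flow cytometry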); details: S. cerevisiae MEP2-GFP strain, 3 h, at 10 µM, stronger effect = higher value, 100% means same as DMSO wells
[3] = TOR pathway RTG branch CIT2 reporter changes – S. cerevisiae, GFP fusion, multiplex flow cytometry, primary screen (AID 1870;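 active = percent response above a set limit, the screen-wide mean plus 3 SD, cut at about 130% in these data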;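 also: barcoded CIT2-GFP strain pooled with four other GFP strains with rapamycin as positive control; median GFP fluorescence per well over plate mean of DMSO wells so 100% = DMSO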); details: S. cerevisiae CIT2-GFP expression, 3 h, at 10 µM, stronger effect = higher value
[4] = TOR pathway LAP4-GFP level changes – S. cerevisiae, multiplex flow cytometry, primary screen (AID 1873;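 active = GFP signal, as percent of the solvent control, above the screen mean plus 3 SD, about 149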); details: S. cerevisiae LAP4-GFP expression, 3 h, at 10 µM, stronger effect = higher value
[5] = yeast AGP1-GFP level changes, GLN3 branch – cell-based, multiplex flow cytometry, S. cerevisiae, primary screen (AID 1887;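 active = GFP signal above the screen-wide mean plus 3 SD, that is over about 124.5% of the solvent control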;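 also: AGP1-GFP fusion strain of S. cerevisiae within a five-strain barcoded multiplex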); details: 3 h, at 10 µM, stronger effect = higher value
[6] = reduced mouse 2C T cell binding to pMHC/ICAM-1 vesicles – MLPCN validation set, flow cytometry, LFA-1/ICAM-1 modulator project, pilot screen (AID 2523); details: 2C mouse CD8+ T cells, at 7 µM, stronger effect = lower value; double positive events: measured here: CD8+/vesicle+ event percentage;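 as to vesicle binding response: mean PE anti-B7-1 fluorescence of CD8+ cells relative to row control; 100% = QL9-loaded vesicles with DMSO vehicle in the same plate row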
[7] = target: Integrin beta-1 (Homo sapiens) + Integrin alpha-4 (Homo sapiens) (UniProt P13612+P05556); test: alpha4beta1 integrin LIBS antibody binding reduction – U937 cells, HUTS-21 mAb, flow cytometry, validation set, VLA-4 allosteric modulator project, pilot screen (AID 2674;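 active = inhibition above 50%, about 3 SD of the validation set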;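 also: antibody binding induced by the VLA-4 ligand LDV present at three times its Kd; 0% = LDV ligand with antibody and no compound and 100% = antibody without LDV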); details: HUTS-21 LIBS mAb binding, at 6.7 µM, stronger effect = higher value, binding induced by LDV ligand
[8] = calorie-restriction mimetic ROS inhibitors, yeast – validation compound set, pilot screen (AID 2706;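 active = superoxide response below 65% of plate, a cut near 3 SD across the whole screen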;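 also: yeast exposed to compound for one week at 30 degrees C before staining; 100% = mean of all compound wells on the same plate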); details: S. cerevisiae aging, superoxide DHE fluorescence; at 10 µM; stronger effect = lower value
[9] = target: Beta-adrenergic receptor kinase 1 (Homo sapiens) (UniProt P25098); test: GRK2 binders displacing RNA aptamer, biochemical, validation, human GRK2, bead flow cytometry (AID 488806;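 active = aptamer binding inhibition above 30%, about 3 SD of noise from non-fluorescent compounds; inactive = inhibition at or below 30%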); details: bead-bound GRK2, FAM-aptamer displacement, at 10 µM, stronger effect = higher value
[10] = target: Beta-2 adrenergic receptor (Homo sapiens) (UniProt P07550); test: agonist-induced loss of surface beta2AR – cell-based, FAP fluorogen, flow cytometry, validation set, pilot screen (AID 504459;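 active = percent response above 42, roughly 3 SD of non-fluorescent test compounds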;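 also: agonist-driven loss of surface beta2AR via internalization measured by FAP dye flow cytometry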); details: Am2.2-beta2AR cells, at 10 µM, stronger effect = higher value
[11] = target: AP-2 complex subunit beta (Homo sapiens) (UniProt P63010); test: beta-arrestin/AP2 interaction blockers – biochemical, validation set, GST-AP2 beads, flow cytometry, pilot screen (AID 504541;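 active = inhibition above 54%, about 3 SD of non-fluorescent compounds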;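 also: AP2 carries R879A mutation and is captured from E. coli lysate; bead-bound FITC arrestin peptide fluorescence measuring arrestin peptide binding to AP2; 0% = DMSO wells and 100% = excess unlabeled arrestin peptide control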); details: FITC arrestin peptide, at 10 µM, stronger effect = higher value, AP2 beta2 appendage fragment, R879A mutant
[12] = cytosolic pH regulators acting via V-ATPase – S. cerevisiae, pHLuorin, HTS validation (AID 504600; in the data active = response above about 15%;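 also: plate controls were DMSO for no effect and reference compound for full effect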); details: V-ATPase proton transport, at 10 µM, stronger effect = higher value
[13] = system: anti-desmoglein-3 scFv antibody binding to human DSG3; test: blockers of pathogenic pemphigus antibody–desmoglein-3 binding – biochemical, validation compound set, bead-based, flow cytometry, pilot screen (AID 588368;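 active = binding below the plate cutoff, the plate median minus 3 SD, with a reading above zero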;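 also: signal is the median channel fluorescence of bead-bound GFP antibody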); details: Protein G beads, DSG3-Fc, scFv-GFP binding, at 10 µM, stronger effect = lower value
[14] = Nile Red efflux blockade in pump-expressing yeast – validation compound set, multiplex, phenotypic, pilot screen (AID 588506;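 active = efflux inhibition above 0.42, the validation set average plus 4 SD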;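 also: Nile Red retained in cells so higher fluorescence means more efflux inhibition; 0 = negative control wells and 1 = enniatin B 25 µM full block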); details: S. cerevisiae pump-expressing triplex, Nile Red efflux flow cytometry; at 10 µM; stronger effect = higher value; the pumps come from Candida albicans
[15] = target: ATP-binding cassette sub-family B member 6 (Homo sapiens) (UniProt Q9NP58); test: blockers of ABCB6-driven porphyrin uptake – K562-ABCB6 cells, flow cytometry, validation set, pilot screen (AID 588550;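 active = inhibition above the screen-wide mean plus 3 SD, about 51%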;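 also: 0% = DMSO wells and 100% = benzethonium chloride 70 µM positive control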); details: K562-ABCB6 porphyrin accumulation, 1 h, at 10 µM, stronger effect = higher value
[16] = AML differentiation inducers, ER-HoxA9 marrow cells – cell-based, GFP/MAC1 double positive, flow cytometry, validation set, primary screen (AID 588685;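 active = differentiation response of at least 50%, scaled between solvent and reference control, from cells with both markers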;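 also: compound exposure lasts four days before antibody staining and flow analysis; 0% = DMSO wells and 100% = 5 µM fulvestrant positive control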); details: stronger effect = higher value, normalized: vehicle 0, fulvestrant 100

Sequence of ATP-binding cassette sub-family B member 6 (Homo sapiens) (Q9NP58 whole entry, looked up): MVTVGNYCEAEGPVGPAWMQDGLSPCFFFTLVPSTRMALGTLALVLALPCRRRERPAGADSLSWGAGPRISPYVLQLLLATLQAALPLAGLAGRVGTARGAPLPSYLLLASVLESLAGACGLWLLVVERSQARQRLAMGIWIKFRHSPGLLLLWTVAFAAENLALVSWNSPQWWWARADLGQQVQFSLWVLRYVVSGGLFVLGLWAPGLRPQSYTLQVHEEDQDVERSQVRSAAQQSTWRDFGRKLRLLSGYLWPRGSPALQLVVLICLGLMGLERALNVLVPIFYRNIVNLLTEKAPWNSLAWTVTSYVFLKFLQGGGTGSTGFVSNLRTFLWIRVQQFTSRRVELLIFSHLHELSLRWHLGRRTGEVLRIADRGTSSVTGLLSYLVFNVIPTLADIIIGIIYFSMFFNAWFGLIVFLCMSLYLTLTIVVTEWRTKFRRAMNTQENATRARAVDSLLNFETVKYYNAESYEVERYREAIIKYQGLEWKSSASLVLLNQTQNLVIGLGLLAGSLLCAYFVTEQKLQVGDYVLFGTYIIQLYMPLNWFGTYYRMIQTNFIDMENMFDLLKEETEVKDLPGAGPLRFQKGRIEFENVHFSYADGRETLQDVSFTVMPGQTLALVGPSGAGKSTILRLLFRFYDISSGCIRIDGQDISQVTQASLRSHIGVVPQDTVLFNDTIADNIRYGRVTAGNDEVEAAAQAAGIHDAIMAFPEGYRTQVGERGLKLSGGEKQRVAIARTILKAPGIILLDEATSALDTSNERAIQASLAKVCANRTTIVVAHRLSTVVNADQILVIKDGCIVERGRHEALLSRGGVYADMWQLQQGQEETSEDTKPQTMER
Sequence of AP-2 complex subunit beta (Homo sapiens) (P63010 whole entry, looked up, the tested form may be a part, one chain of several): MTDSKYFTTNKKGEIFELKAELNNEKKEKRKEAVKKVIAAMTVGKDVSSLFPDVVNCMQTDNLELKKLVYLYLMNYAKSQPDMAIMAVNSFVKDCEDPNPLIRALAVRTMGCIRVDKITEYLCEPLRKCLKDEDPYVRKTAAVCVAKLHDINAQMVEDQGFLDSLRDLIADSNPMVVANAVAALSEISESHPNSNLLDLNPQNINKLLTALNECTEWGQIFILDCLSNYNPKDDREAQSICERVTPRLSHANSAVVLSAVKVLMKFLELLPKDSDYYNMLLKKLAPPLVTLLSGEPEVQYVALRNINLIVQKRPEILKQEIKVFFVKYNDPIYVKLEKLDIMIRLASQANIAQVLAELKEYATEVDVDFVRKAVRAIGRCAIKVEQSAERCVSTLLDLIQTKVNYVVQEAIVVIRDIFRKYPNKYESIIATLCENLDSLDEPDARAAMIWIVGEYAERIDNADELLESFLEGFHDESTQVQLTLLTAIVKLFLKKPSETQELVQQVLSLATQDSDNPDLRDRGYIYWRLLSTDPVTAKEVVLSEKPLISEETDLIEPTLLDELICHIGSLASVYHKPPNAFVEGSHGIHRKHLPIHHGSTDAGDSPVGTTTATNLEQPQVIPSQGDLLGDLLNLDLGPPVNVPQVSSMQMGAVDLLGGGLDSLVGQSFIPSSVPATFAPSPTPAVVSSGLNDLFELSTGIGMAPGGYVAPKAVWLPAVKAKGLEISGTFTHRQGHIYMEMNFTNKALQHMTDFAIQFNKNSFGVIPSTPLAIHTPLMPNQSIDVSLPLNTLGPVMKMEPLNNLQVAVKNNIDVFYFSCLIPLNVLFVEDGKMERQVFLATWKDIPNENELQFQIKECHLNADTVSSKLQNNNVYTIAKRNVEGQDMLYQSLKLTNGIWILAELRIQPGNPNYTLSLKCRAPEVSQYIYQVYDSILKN
Sequence of Integrin beta-1 (Homo sapiens) + Integrin alpha-4 (Homo sapiens) (P05556 whole entry, looked up): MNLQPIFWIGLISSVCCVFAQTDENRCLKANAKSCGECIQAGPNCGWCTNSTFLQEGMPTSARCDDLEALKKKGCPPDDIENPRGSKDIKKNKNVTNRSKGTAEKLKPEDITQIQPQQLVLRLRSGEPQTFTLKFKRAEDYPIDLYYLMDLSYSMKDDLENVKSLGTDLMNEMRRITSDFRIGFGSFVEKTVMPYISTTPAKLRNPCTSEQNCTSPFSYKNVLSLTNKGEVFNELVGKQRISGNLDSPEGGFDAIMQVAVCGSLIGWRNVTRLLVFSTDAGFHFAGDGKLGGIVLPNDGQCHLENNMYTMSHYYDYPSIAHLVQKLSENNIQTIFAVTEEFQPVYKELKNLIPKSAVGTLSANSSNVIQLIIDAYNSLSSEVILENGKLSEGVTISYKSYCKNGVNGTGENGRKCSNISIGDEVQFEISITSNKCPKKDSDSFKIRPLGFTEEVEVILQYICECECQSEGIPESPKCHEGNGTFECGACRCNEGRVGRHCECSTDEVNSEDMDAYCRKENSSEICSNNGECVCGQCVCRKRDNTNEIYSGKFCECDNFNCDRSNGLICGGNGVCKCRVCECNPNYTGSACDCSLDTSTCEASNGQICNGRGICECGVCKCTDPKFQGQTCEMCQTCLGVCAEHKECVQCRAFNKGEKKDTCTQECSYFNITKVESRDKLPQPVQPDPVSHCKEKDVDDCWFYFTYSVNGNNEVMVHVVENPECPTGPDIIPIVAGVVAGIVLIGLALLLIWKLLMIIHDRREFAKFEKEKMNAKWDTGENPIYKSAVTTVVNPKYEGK
Sequence of Integrin beta-1 (Homo sapiens) + Integrin alpha-4 (Homo sapiens) (P13612 whole entry, looked up): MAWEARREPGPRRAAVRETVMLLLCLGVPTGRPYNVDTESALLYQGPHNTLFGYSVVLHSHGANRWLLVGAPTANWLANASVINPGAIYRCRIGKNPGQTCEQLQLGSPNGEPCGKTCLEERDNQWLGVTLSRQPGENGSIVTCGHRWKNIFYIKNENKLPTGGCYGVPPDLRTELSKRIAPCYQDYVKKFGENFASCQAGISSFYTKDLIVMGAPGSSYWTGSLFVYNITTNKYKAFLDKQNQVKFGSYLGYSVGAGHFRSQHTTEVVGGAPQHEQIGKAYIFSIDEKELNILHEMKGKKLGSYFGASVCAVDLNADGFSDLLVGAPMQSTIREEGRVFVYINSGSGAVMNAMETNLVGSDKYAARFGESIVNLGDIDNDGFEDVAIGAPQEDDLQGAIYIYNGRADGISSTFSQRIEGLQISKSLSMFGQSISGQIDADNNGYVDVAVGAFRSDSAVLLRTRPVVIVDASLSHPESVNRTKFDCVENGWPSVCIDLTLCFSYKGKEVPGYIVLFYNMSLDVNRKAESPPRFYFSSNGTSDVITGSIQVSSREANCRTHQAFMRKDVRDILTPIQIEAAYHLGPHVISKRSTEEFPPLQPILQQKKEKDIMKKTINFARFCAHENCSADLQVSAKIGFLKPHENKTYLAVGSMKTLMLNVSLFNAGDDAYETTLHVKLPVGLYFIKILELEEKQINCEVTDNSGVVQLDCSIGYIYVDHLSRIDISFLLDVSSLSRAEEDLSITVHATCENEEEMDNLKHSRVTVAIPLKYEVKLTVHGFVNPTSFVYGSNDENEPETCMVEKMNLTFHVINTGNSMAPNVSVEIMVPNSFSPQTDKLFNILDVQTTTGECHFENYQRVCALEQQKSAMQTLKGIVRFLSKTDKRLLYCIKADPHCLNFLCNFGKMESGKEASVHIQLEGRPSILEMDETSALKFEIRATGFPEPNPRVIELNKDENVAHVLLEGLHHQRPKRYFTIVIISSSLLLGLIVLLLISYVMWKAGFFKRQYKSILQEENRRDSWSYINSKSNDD
Sequence of Beta-adrenergic receptor kinase 1 (Homo sapiens) (P25098 whole entry, looked up): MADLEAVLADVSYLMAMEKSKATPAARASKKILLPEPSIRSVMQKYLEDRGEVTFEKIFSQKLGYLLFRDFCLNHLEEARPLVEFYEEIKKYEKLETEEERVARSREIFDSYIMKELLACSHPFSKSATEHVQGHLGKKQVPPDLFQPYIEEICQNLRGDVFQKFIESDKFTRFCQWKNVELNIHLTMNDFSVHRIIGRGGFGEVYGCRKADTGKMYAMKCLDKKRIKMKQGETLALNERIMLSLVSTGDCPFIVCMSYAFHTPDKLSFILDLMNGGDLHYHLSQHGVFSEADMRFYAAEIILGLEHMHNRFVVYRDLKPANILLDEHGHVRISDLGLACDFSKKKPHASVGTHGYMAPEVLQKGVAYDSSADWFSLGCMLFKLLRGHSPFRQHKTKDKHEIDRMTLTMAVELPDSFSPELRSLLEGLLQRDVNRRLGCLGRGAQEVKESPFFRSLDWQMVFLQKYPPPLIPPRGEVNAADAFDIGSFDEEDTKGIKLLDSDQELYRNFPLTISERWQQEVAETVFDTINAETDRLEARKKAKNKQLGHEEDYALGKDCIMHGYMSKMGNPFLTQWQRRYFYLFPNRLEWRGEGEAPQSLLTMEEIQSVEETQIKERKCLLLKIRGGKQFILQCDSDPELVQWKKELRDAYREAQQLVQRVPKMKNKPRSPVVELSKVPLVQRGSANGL
Sequence of Beta-2 adrenergic receptor (Homo sapiens) (P07550 whole entry, looked up): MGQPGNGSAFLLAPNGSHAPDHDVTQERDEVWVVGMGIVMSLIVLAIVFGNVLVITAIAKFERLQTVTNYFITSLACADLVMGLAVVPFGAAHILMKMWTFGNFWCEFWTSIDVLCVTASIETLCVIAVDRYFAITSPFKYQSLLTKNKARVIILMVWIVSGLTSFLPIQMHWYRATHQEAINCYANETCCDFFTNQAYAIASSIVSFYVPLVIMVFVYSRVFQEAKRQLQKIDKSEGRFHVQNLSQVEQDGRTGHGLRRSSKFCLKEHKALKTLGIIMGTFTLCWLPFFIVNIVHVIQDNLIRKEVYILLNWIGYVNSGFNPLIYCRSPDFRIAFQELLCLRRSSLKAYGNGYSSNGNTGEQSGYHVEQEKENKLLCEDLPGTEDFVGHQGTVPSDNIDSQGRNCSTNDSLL

Compound | percent of DMSO control GFP [1] | GFP response vs DMSO [2] | percent response of DMSO control [3] | GFP response vs DMSO [4] | GFP response, % of DMSO [5] | double positive events [6] [%] | vesicle binding response [6] | inhibition [7] | superoxide response (% of plate) [8] | aptamer binding inhibition [9] | response [10] | inhibition [11] | response [12] | binding (% of control) [13] | efflux inhibition (fraction of control) [14] | inhibition [15] | differentiation response [16]
CCOC(=O)C1=C[C@]2(CC)CCCN3CCc4c(n1c1ccccc41)[C@@H]32 | 98.4% (inactive) | 107% (inactive) | 96.6% (inactive) | 104% (inactive) | 96.5% (inactive) | 56.4 | 43.9% (inactive) | -4.6% (inactive) | 92.5% (inactive) | -1% (inactive) | -5% (inactive) | -10.5% (inactive) | 4.61% (inactive) | 97.2% (inactive) | -0.23 (inactive) | 8% (inactive) | -3.67% (inactive)
CN(C)CCN(Cc1ccc(Cl)cc1)c1ccccn1 | 107% (inactive) | 112% (inactive) | 114% (inactive) | 114% (inactive) | 118% (inactive) | 61.2 | 125% (inactive) | 0.25% (inactive) | 96% (inactive) | -4% (inactive) | -7.41% (inactive) | 54.2% (active) | -5.25% (inactive) | 97.3% (inactive) | 0.37 (inactive) | 8% (inactive) | -19.2% (inactive)
COc1cccc(-n2cc(CNCc3c(C(=O)N(C)C)nc4ccc(Cl)cn34)cn2)c1 | 103% (inactive) | 106% (inactive) | 111% (inactive) | 90.1% (inactive) | 99.9% (inactive) | 61.4 | 171% (inactive) | -4.6% (inactive) | 106% (inactive) | 5% (inactive) | -6.24% (inactive) | -5.56% (inactive) | -0.56% (inactive) | 98% (inactive) | -0.26 (inactive) | 19% (inactive) | 10% (inactive)
Nc1nc(SCc2ccc([N+](=O)[O-])cc2)c2ncn(C3OC(CO)C(O)C3O)c2n1 (stereo not drawn) | 108% (inactive) | 99.7% (inactive) | 106% (inactive) | 100% (inactive) | 107% (inactive) | 63.2 | 169% (inactive) | 8.29% (inactive) | 105% (inactive) | 0% (inactive) | -15.6% (inactive) | 14.6% (inactive) | 0.04% (inactive) | 98.1% (inactive) | -0.07 (inactive) | 2% (inactive) | -7.5% (inactive)
Cc1ccc(Cl)c(OCCCN(C)Cc2ccccc2)c1 | 100% (inactive) | 96.6% (inactive) | 98.3% (inactive) | 106% (inactive) | 106% (inactive) | 64.5 | 161% (inactive) | 13.4% (inactive) | 95% (inactive) | 2% (inactive) | -6.56% (inactive) | 0.6% (inactive) | 0.72% (inactive) | 112% (inactive) | -0.26 (inactive) | 19% (inactive) | -6.96% (inactive)
Nc1nc2c(nc(SCc3ccccc3Br)n2C2OC(CO)C(O)C2O)c(=O)[nH]1 (stereo not drawn) | 102% (inactive) | 97.4% (inactive) | 101% (inactive) | 108% (inactive) | 101% (inactive) | 62.7 | 50.1% (inactive) | -1.79% (inactive) | 94.9% (inactive) | 0% (inactive) | 17.9% (inactive) | 26.3% (inactive) | -4.55% (inactive) | 90.9% (inactive) | 0.12 (inactive) | 1% (inactive) | -23.2% (inactive)
O=C(CN1CCN(Cc2ccccc2)CC1)N1CCCc2c1c(=O)oc1ccc(O)cc21 | 93.3% (inactive) | 127% (inactive) | 108% (inactive) | 77.6% (inactive) | 84.3% (inactive) | 53 | 202% (inactive) | -11% (inactive) | 107% (inactive) | -3% (inactive) | -14.1% (inactive) | 9.01% (inactive) | -1.88% (inactive) | 109% (inactive) | -0.31 (inactive) | 3% (inactive) | 8.19% (inactive)
C[C@]12CC[C@@H]3c4ccc(O)cc4CC[C@H]3[C@@H]1CC[C@@H]2O | 98.8% (inactive) | 105% (inactive) | 98.2% (inactive) | 132% (inactive) | 98.6% (inactive) | 63 | 186% (inactive) | 5.41% (inactive) | 97.8% (inactive) | 1% (inactive) | -1.92% (inactive) | 21.6% (inactive) | 2.25% (inactive) | 103% (inactive) | 0.68 (active) | 4% (inactive) | 9.54% (inactive)
COc1cc2nc(-c3ccccc3)nc(N3CCCC3)c2cc1OC | 104% (inactive) | 98.3% (inactive) | 107% (inactive) | 82.2% (inactive) | 104% (inactive) | 68.2 | 459% (inactive) | -36.8% (inactive) | 85.3% (inactive) | 6% (inactive) | -10% (inactive) | -3.58% (inactive) | 2.32% (inactive) | 98.2% (inactive) | -0.07 (inactive) | 11% (inactive) | -1.71% (inactive)
Cc1c2c(nc3c(C)cccc13)OC(C)C2 (stereo not drawn) | 105% (inactive) | 100% (inactive) | 112% (inactive) | 97.3% (inactive) | 103% (inactive) | 52 | 31.8% (active) | -3.57% (inactive) | 99.9% (inactive) | -2% (inactive) | -11.5% (inactive) | 2.14% (inactive) | 3.8% (inactive) | 97.6% (inactive) | 0.11 (inactive) | 3% (inactive) | -9.53% (inactive)
CC(=O)OCC#CCSc1nc2ccccc2n1C | 97.6% (inactive) | 89.7% (inactive) | 96.7% (inactive) | 103% (inactive) | 92.9% (inactive) | 57.8 | 163% (inactive) | -8.62% (inactive) | 95% (inactive) | 2% (inactive) | 7.19% (inactive) | 14.1% (inactive) | 2.63% (inactive) | 94.9% (inactive) | -0.21 (inactive) | 12% (inactive) | -7.2% (inactive)
CCN1C(=O)C(CC(=O)Nc2ccc(F)cc2)N(Cc2ccco2)C1=S (stereo not drawn) | 99% (inactive) | 102% (inactive) | 95.1% (inactive) | 106% (inactive) | 114% (inactive) | 62.4 | 194% (inactive) | 15.1% (inactive) | 107% (inactive) | 5% (inactive) | -17.8% (inactive) | -8.85% (inactive) | 1.67% (inactive) | 99.9% (inactive) | -0.04 (inactive) | 7% (inactive) | 18.7% (inactive)
O=C(CCCN1C(=O)/C(=C\c2cccc(Br)c2)SC1=S)Nc1cccnc1 | 94.2% (inactive) | 104% (inactive) | 95.8% (inactive) | 120% (inactive) | 95.8% (inactive) | 57.4 | 211% (inactive) | 2.3% (inactive) | 98.5% (inactive) | 2% (inactive) | 10.2% (inactive) | -4.08% (inactive) | -5.34% (inactive) | 101% (inactive) | 0.01 (inactive) | 5% (inactive) | -12% (inactive)
CC(C)Oc1cccc(C(=O)N2CCCC2)c1 | 102% (inactive) | 106% (inactive) | 94.2% (inactive) | 99.9% (inactive) | 100% (inactive) | 64.7 | 221% (inactive) | -4.6% (inactive) | 101% (inactive) | 0% (inactive) | -9.83% (inactive) | -4.57% (inactive) | 1.82% (inactive) | 93.2% (inactive) | 0.14 (inactive) | -4% (inactive) | 9.04% (inactive)
CCOc1ccc(C(=O)NCC2(c3ccccc3)CCOCC2)cc1 | 99.8% (inactive) | 97.7% (inactive) | 108% (inactive) | 105% (inactive) | 108% (inactive) | 63.3 | 172% (inactive) | -13.2% (inactive) | 95.9% (inactive) | -4% (inactive) | -2.34% (inactive) | -4.75% (inactive) | -1% (inactive) | 107% (inactive) | -0.11 (inactive) | 11% (inactive) | 10.1% (inactive)
COC(=O)C1=C(C)NC(C)=C(C(=O)OCCN(C)Cc2ccccc2)C1c1cccc([N+](=O)[O-])c1 (stereo not drawn) | 101% (inactive) | 108% (inactive) | 96.5% (inactive) | 100% (inactive) | 110% (inactive) | 61.3 | 159% (inactive) | 0.25% (inactive) | 98.7% (inactive) | 1% (inactive) | 0.14% (inactive) | 57.5% (active) | -9.84% (inactive) | 97.3% (inactive) | 0.01 (inactive) | -2% (inactive) | -1.65% (inactive)
O=C(Cc1ccccc1)NNC(=O)Cc1ccccc1 | 101% (inactive) | 108% (inactive) | 102% (inactive) | 94% (inactive) | 98.9% (inactive) | 63.3 | 224% (inactive) | -5.64% (inactive) | 113% (inactive) | -1% (inactive) | -7.57% (inactive) | 53.7% (inactive) | -12.3% (inactive) | 91.9% (inactive) | 0.27 (inactive) | 2% (inactive) | 24.7% (inactive)
COc1ccc2[nH]c(=O)c(CNC3CCCCC3)cc2c1 | 102% (inactive) | 103% (inactive) | 106% (inactive) | 98% (inactive) | 99.9% (inactive) | 63.6 | 244% (inactive) | 11% (inactive) | 106% (inactive) | 2% (inactive) | -1.53% (inactive) | -0.94% (inactive) | 1.21% (inactive) | 95.5% (inactive) | -0.01 (inactive) | -1% (inactive) | 0.24% (inactive)
O=C(O)/C=C/c1cccc(OCc2ccccc2)c1 | 93.8% (inactive) | 105% (inactive) | 93.4% (inactive) | 123% (inactive) | 82.2% (inactive) | 58.1 | 131% (inactive) | 5.61% (inactive) | 104% (inactive) | 3% (inactive) | 4.34% (inactive) | 13.5% (inactive) | -4.03% (inactive) | 94.3% (inactive) | -0.24 (inactive) | 8% (inactive) | -8.96% (inactive)

— PubChem BioAssay
